# Peg3 prom inh: inhibitors of Peg3 promoter; HeLa PEG-Prom luciferase reporter, luminescence, overnight; inhibition, % at 20 µM; 360,000 compounds, 1.7% hits;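 active = inhibition of at least 50% at 20 µM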
# PPC-1+TRAIL kill: compounds killing PPC-1 cancer cells with TRAIL present (potentiator screen, no TRAIL-free arm). PPC-1 cells + TRAIL, ATPLite viability luminescence. cell killing (% activity), % at 4 µM or 5 µM. 220,000 compounds, 0.41% hits;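 active = cell killing above 50% in the first pass at 4 µM, then a duplicate retest at 5 µM averaging 50% or more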;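 also: plate controls were cells with TRAIL plus DMSO for no effect and medium-only wells lacking cells for full effect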
# HIF-2a inh: inhibitors of HIF-2a; 786-0 RCC cells HIF-2a reporter, luciferase luminescence, overnight; inhibition, % at 18.8 µM; 360,000 compounds, 0.72% hits; AID 624352;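 active = inhibition of the luminescence signal of 40% or more relative to plate controls, in a single-dose primary screen at 18.75 µM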
# C8 TRAIL sens: caspase-8 TRAIL sensitization. NB7+C8 cells + TRAIL, ATPlite viability luminescence. inhibition (viability loss, TRAIL sensitization), % at 10 µM. 360,000 compounds, 1% hits. AID 624354;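 active = compounds causing at least 50% loss of cell viability in the single-dose screen, relative to plate controls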
# KKLEB cytotox: counter-screen for CF NF-kB inhibitors: cytotoxicity. activity change (cytotoxicity), % at 5 µM. 360,000 compounds, 0.36% hits. KKLEB CF airway cells viability, ATPlite luminescence, overnight; active compounds read low; cells stimulated with P. aeruginosa culture filtrate;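 active = corrected activity change at or below -50% at 5 µM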
# CF NFkB inh: cystic fibrosis NF-kB activation inhibition. KKLEB NF-kB-GFP reporter, PAF-induced, GFP fluorescence overnight. inhibition, % at 5 µM. 360,000 compounds, 0.86% hits. AID 588850;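 active = at least 50% inhibition at 5 µM, scaled per plate between neutral and stimulator controls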;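 also: PAF is a Pseudomonas aeruginosa culture filtrate used as stimulus; plate controls were PAF-stimulated DMSO wells for no effect and unstimulated DMSO wells for full effect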
# The depositor's hits bear a star; nt = not tested or not shown. Most compounds without a hit are left out; they make up all but 3.1% or so of the library.
SMILES,Peg3 prom inh,PPC-1+TRAIL kill,HIF-2a inh,C8 TRAIL sens,KKLEB cytotox,CF NFkB inh
CN(C)CC1CC/C(=C\c2ccc(O)cc2)C1=O (configuration not stated),98*,nt,88*,21,0,47
CON(C)C(=O)CC1(CN(Cc2ccccc2)C(=O)OC(C)(C)C)CCCCC1,10,nt,7,4,-5,10
CC(C)CCNC(=O)[C@@H](Cc1ccccc1)NC(=O)CC[C@H]1O[C@@H](n2ccc(=O)[nH]c2=O)[C@H](O)[C@@H]1O,9,nt,7,-18,2,-15
NC(Cc1ccc(C(F)(F)F)cc1)c1csc(Nc2nncc3ccccc23)n1 (configuration not stated),94*,nt,6,69*,-33,19
COc1ccccc1N1CCN(C(=O)CCn2c(=O)[nH]c3ccccc3c2=O)CC1,3,17,10,-4,-1,-6
COC(=O)CS(=O)(=O)c1nnc([C@H](Cc2ccccc2)NC(=O)OC(C)(C)C)o1,104*,6,45*,0,-12,66*
O=C(Nc1cccc(NC(=O)c2cccnc2)c1)c1ccccc1,-1,nt,-8,3,-2,7
COc1cc2nc(N3CCN(C(=O)c4ccco4)CC3)nc(N)c2cc1OC,56*,7,-2,3,2,-21
NC(=O)c1c(NC(=O)c2cc3ccccc3o2)sc2c1CCC2,-145,28,-89,50*,-21,23
O=C(NC(=S)Nc1nc2ccccc2s1)c1cccs1,-225,13,-232,84*,-56*,-12
CCOC(=O)/C=C1\SCC(=O)N1CC(=O)Nc1cc(S(=O)(=O)N(C)C)ccc1C,1,nt,-3,-12,3,-2
Cc1noc(N)c1C(=O)Nc1ccc(C(C)(C)C)cc1,-263,30,-275,56*,-1,-37
COc1ccc2cc3cc(C(=O)NCCc4ccc(OC)c(OC)c4)oc3nc2c1,53*,23,24,36,-4,3
Cc1cc(Oc2nc3c(C)cccn3c(=O)c2/C=C(\C#N)S(=O)(=O)c2ccccc2)ccc1Cl,68*,33,21,1,-9,26
C=CCn1c(O)c(C2=c3ccccc3=NC2=O)sc1=Nc1ccc(O)cc1,63*,9,18,-8,2,11
Cc1ccccc1NC(=O)c1cccc(C(=O)Nc2ccccc2C)n1,8,nt,20,-8,-11,-31
N/C(=N\OC(=O)c1ccccc1Cl)c1ccc(Cl)cc1,-208,33,-162,83*,-2,0
CCCCN(C)c1c(C)nc2ccc(C(=O)N(C)CCN(C)C)cn12,-1,nt,4,-15,4,-23
COc1ccc(/C=N/Nc2cc(OC)ncn2)cc1,-33,45,-22,61*,-6,-9
COc1cc(Br)c(/C=C/c2ccc3cccc(O)c3n2)cc1OC,-47,nt,-11,17,-3,13
COc1ccc(N2CCc3c(C)nc4c(OC)cc(OC)cc4c32)c(OC)c1,14,12,16,21,2,-6
O=[N+]([O-])c1ccc(C=CC=Cc2ccccc2)cc1,-255,nt,-241,10,11,-47
O=C(Nc1nc2c(F)cc(F)cc2s1)c1ccccn1,75*,35,-144,71*,-21,-28
CCc1ccc2oc(-c3cc(N)cc(C)c3O)nc2c1,-219,8,-191,21,-10,10
COc1ccc(C(=O)Nc2ccc3[nH]ccc3c2)cc1,-15,nt,-12,93*,-50,-9
SMILES,Peg3 prom inh,PPC-1+TRAIL kill,HIF-2a inh,C8 TRAIL sens,KKLEB cytotox,CF NFkB inh
COc1cccc(/C=N/NC(=O)c2cc3cc([N+](=O)[O-])ccc3s2)c1O,84*,48,14,44,-12,-29
NC(Cc1ccc(Cl)cc1)c1csc(NC(=O)Nc2ccccc2)n1 (configuration not stated),101*,nt,-19,-12,-28,33
CC(=NNC(=O)c1ccncc1)c1cc(Cl)ccc1Cl,-9,nt,7,-1,11,-13
CCc1ccc2oc(-c3cc(N)ccc3O)nc2c1,19,15,22,65*,-18,-22
Nc1cc(Cl)ccc1C(=O)OCC(=O)NCC1CCCO1 (configuration not stated),-36,nt,-15,1,19,-8
Cc1cc(C)c(NS(=O)(=O)c2cccc3cccnc23)c(C)c1,17,4,2,0,4,-25
CCC(CO)Nc1ccn2nc(-c3cccs3)cc2n1 (configuration not stated),-277,nt,-280,6,-3,21
Cc1c(Cl)ccc2c(C(=O)NCCN3CCCCC3)cc(-c3ccccn3)nc12,68*,30,-6,3,-4,3
Cc1ccc2c(c1)/C(=N/OS(=O)(=O)c1ccccc1)CCS2,8,nt,-3,-17,-14,4
Cc1ccc(OCC(O)Cn2c(=N)n(Cc3ccccc3)c3ccccc32)cc1 (configuration not stated),108*,37,-1,34,-21,7
CCc1cccc2c(C(=O)CN3C(=O)NC(C)(c4cccc5ccccc45)C3=O)c[nH]c12 (configuration not stated),60*,14,-3,18,-8,-10
C/C(=N\NC(=O)c1ccc2c(c1)OCO2)c1ccco1,-12,37,-44,52*,3,-1
COc1cc(CNC(=O)Nc2nc(C(N)Cc3ccc(C(F)(F)F)cc3)cs2)cc(OC)c1OC (configuration not stated),98*,nt,15,26,-4,11
CSc1nc(N)nc(SCCS(=O)(=O)c2ccc(Cl)cc2)c1C#N,33,28,-4,0,-65*,24
CCC(c1nc2ccccc2[nH]1)n1c(-c2ccc3ccccc3c2)nc2ccccc21 (configuration not stated),nt,nt,7,-2,nt,nt
O=C(N/N=C/c1cc(Cl)ccc1O)C(=O)Nc1ccccc1OC(F)(F)C(F)F,60*,44,-9,45,-16,4
NC(Cc1ccc(Cl)cc1)c1csc(Nc2ccc(C(F)(F)F)cn2)n1 (configuration not stated),101*,nt,12,20,-7,27
CCN(CC)CCNc1oc(-c2ccccc2)nc1S(=O)(=O)c1ccccc1,27,nt,1,-9,-2,17
COc1cc(C(=O)Oc2cc(N)n(S(=O)(=O)c3ccc(F)cc3)n2)cc(OC)c1OC,12,nt,7,-10,-15,17

# Bioassay records: PubChem BioAssay, Sanford-Burnham Center for Chemical Genomics
